What follows are molecules tested on EPHB3. Settings: concentration: 1 μM,replicates: in singlicate; n = 1.
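Further: KINOMEscan kinase panel screen.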

| SMILES | %Inh [%] |
| --- | --- |
| Cn1ccc2ncnc(Oc3ccc(NC(=O)Nc4cc(C(C)(C)C)on4)c(Cl)c3)c21 | 40 |
| COc1cc2ncn(-c3cc(OCC4CCCCC4)c(C(N)=O)s3)c2cc1OC [GSK204559] | 21 |
| CCn1c(-c2nonc2N)nc2cncc(CNC3CCNCC3)c21.Cl [SB-747651] | 8 |
| O=C(Nc1cccc(C(F)(F)F)c1)c1cccc(Oc2ccc3nccn3n2)c1 | 12 |
| COC(=O)c1cccc(NC(=O)NC2CCN(c3ccnc(Nc4cc(OC)c(OC)c(OC)c4)n3)C2)c1 (stereo not shown) [GSK1379767] | 8 |
| Cn1cc(-c2cccc3c(N)c(C(N)=O)nnc23)cn1 | 11 |
| CCN1CCN(CCCC(=O)Nc2n[nH]c3nc(-c4ccc(O)cc4)c(Br)cc23)CC1 [SB-731579] | 0 |
| COc1cccc(OC)c1C(=O)Nc1cccc(-c2nn3ccccc3c2-c2ccnc(Nc3cccc(F)c3)n2)c1 [GSK361065] | 8 |
| Cl.Cl.NC[C@H](CC1CCCCC1)NC(=O)c1ccc(-c2ccnc3[nH]ccc23)s1 [GSK1581428] | 15 |
| COc1cc2c(Nc3ccc(NC(=O)c4ccccc4)cc3)ncnc2cc1OCCCN1CCOCC1 [GSK301329] | 5 |
| CC(=O)Nc1ccc(-c2cc3ncnc(SCC(=O)O)c3s2)cc1 | 22 |
| C[C@@H]1CNc2c(sc3ccc4nc(-c5ccc(O)cc5)ccc4c23)C(=O)N1 | 0 |

What follows are molecules tested on EPHB4. Settings: concentration: 1 μM,replicates: in singlicate; n = 1.

| SMILES | %Inh [%] |
| --- | --- |
| CS(=O)(=O)c1cccc(CNc2nc(Nc3ccc4c(c3)[C@@H]3C[C@@H]4CNC3=O)ncc2C(F)(F)F)c1 | 16 |
| CSc1nccc(-c2c(-c3ccc(F)cc3)ncn2CCCN2CCOCC2)n1.Cl [SB-217146] | 0 |
| O=C1NCCc2[nH]c(-c3ccncc3)cc21 | 17 |
| FC(F)(F)c1cc(Br)cc(Nc2nccc(-c3cnn4ncccc34)n2)c1 [GW810578] | 0 |
| CN(c1ccc2c(c1)nc(NCc1ccc(F)cc1)n2C)c1ccnc(Nc2ccc(CS(C)(=O)=O)cc2)n1.Cl [GW813244] | 0 |
| Cc1ccc(CC(=O)N2CCc3cc(-c4cn(C)c5ncnc(N)c45)ccc32)cc1 [GSK2634758] | 10 |
| O=C(NCC1CC1)c1ccc(-c2cc(C(=O)NC3CC3)ccc2F)cc1 [GW810445] | 0 |
| CCn1c(-c2nonc2N)nc2cncc(Br)c21 [SB-738004] | 13 |
| CN1CCN(CCCNc2nccc(-c3c(-c4ccc(F)cc4)nn4cc(C(N)=O)ccc34)n2)CC1 [GW622475] | 20 |
| O=C(NOCC1CC1)c1cc(Br)c(F)c(F)c1Nc1ccc(I)cc1Cl | 0 |
| Cc1n[nH]c2cc(Nc3ccnc(Nc4cccc(CN5CCOCC5)c4)n3)ccc12 [GW682569] | 11 |
| C[C@@H]1CCN(C(=O)N2CCCC2)C[C@@H]1N(C)c1ncnc2[nH]ccc12 | 0 |
| CS(=O)c1ccc(-c2coc3ccc(-c4n[nH]c(=O)o4)cc23)cc1 (stereo not shown) | 0 |
| CC(C(=O)NC1CCN(c2ccnc(Nc3ccc(F)cc3)n2)C1)c1ccc(Cl)cc1 (stereo not shown) [GSK1379713] | 0 |
| COC(=O)Nc1nc2cc(Oc3ccc(NC(=O)Nc4cc(C(F)(F)F)ccc4Cl)cc3)ccc2[nH]1.Cl [GW697465] | 51 |
| Cn1ccc2ncnc(Oc3ccc(NC(=O)Nc4cccc(C(F)(F)F)c4)c(F)c3)c21 | 81 |
| O=c1[nH]cc(-c2ccc(O)cc2)c2sc(-c3ccncc3)cc12 [GSK1033723] | 13 |
| Cc1ccc2c(-c3ccnc(Nc4ccc(C(F)(F)F)cc4)n3)cnn2n1 [GW819776] | 0 |
| CN1CCN(CCNc2nc3cc(Oc4ccc(NC(=O)Nc5cc(C(F)(F)F)ccc5F)cc4)ccc3[nH]2)CC1.Cl.Cl [GW768504] | 17 |

| SMILES | %Inh [%] |
| --- | --- |
| Cc1ccc(C(=O)Nc2ccc(Oc3ccc4nc(NC(=O)C5CC5)cn4c3)c(F)c2)c(=O)n1-c1ccccc1 | 75 |
| Nc1nccc(-c2ccc3c(N)n[nH]c3c2)n1 [GSK1034945] | 6 |
| COc1cccc(CNC(=O)NC2CCN(c3ccnc(Nc4cc(OC)c(OC)c(OC)c4)n3)C2)c1 (stereo not shown) [GSK1379765] | 8 |
| Cn1ccc2ncnc(Oc3ccc(NC(=O)Nc4cccc(C(F)(F)F)c4)c(Cl)c3)c21 | 64 |
| CCNCC(Cc1ccccc1)NC(=O)c1cc(Br)c(-c2ccnc3[nH]ccc23)s1.Cl.Cl (stereo not shown) [GSK1383280] | 0 |
| Cc1cccc(-c2nc(Nc3ccncc3)c3sccc3n2)n1 [GW869641] | 0 |
| Cn1ccc2ncnc(Oc3ccc(NC(=O)Nc4cc(C(C)(C)C)on4)c(Cl)c3)c21 | 35 |
| COc1cc2ncn(-c3cc(OCC4CCCCC4)c(C(N)=O)s3)c2cc1OC [GSK204559] | 8 |
| CCn1c(-c2nonc2N)nc2cncc(CNC3CCNCC3)c21.Cl [SB-747651] | 0 |
| O=C(Nc1cccc(C(F)(F)F)c1)c1cccc(Oc2ccc3nccn3n2)c1 | 23 |
| COC(=O)c1cccc(NC(=O)NC2CCN(c3ccnc(Nc4cc(OC)c(OC)c(OC)c4)n3)C2)c1 (stereo not shown) [GSK1379767] | 20 |
| Cn1cc(-c2cccc3c(N)c(C(N)=O)nnc23)cn1 | 5 |
| CCN1CCN(CCCC(=O)Nc2n[nH]c3nc(-c4ccc(O)cc4)c(Br)cc23)CC1 [SB-731579] | 0 |
| COc1cccc(OC)c1C(=O)Nc1cccc(-c2nn3ccccc3c2-c2ccnc(Nc3cccc(F)c3)n2)c1 [GSK361065] | 8 |
| Cl.Cl.NC[C@H](CC1CCCCC1)NC(=O)c1ccc(-c2ccnc3[nH]ccc23)s1 [GSK1581428] | 14 |
| COc1cc2c(Nc3ccc(NC(=O)c4ccccc4)cc3)ncnc2cc1OCCCN1CCOCC1 [GSK301329] | 2 |
| CC(=O)Nc1ccc(-c2cc3ncnc(SCC(=O)O)c3s2)cc1 | 23 |
| C[C@@H]1CNc2c(sc3ccc4nc(-c5ccc(O)cc5)ccc4c23)C(=O)N1 | 0 |

Source: paper PMC5540273 (PLoS ONE, 2017)
